This is part of a sample that, as a whole, favours compounds with a hit. Of some 83,000 tested, about 20% had one in any assay.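 48-hour exposure, single concentration, 96-well plates; percent growth endpoint where 0 means no net growth. Active: below 10.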 Values without a mark were called inactive. Activity calls are given as the source filed them.
Each compound was assayed on MDA-MB-435 melanoma (assay: NCI-60 one-dose screen, 48 h (100 = growth as untreated, 0 = no growth, -100 = all killed)). Conditions: 10 µM unless noted.

Q: How did the growth turn out when COc1ccc(C/C(C)=C(\c2ccc(Cl)cc2)c2ccc(OCCN3CCCCC3)cc2)cc1 was run?
A: 102%

Q: Cc1ccc(C(=O)c2ccc(CC(=O)N/N=C/c3ccccc3O)n2C)cc1 was tested. Which growth did it give?
A: 83.2%

Q: With CCO/C=N/C1=C(C#N)C(c2ccc(Cl)cc2)c2sc3c(F)cccc3c2O1 (stereo unspecified) as the compound, how does the growth read?
A: -30.4% (active)

Q: For CCCCNC(=O)Oc1ccc(/C(=C(/C)Cc2ccc(OC)cc2)c2ccc(OCCN(CC)CC)cc2)cc1, which growth is on record?
A: 66.8%

Q: How did the growth turn out when COc1cc2oc(-c3cccc(NC(=O)c4ccccc4)c3)cc(=O)c2c(OC)c1OC was run?
A: 80.7%

Each compound was assayed on SW-620 colon in the same assay as above. Conditions: 10 µM unless noted.

Q: CN1C(=O)/C(=C\c2nc([P+](c3ccccc3)(c3ccccc3)c3ccccc3)c(N3CCOCC3)o2)SC1=S was tested. Which growth did it give?
A: 96.2%

Q: How did the growth turn out when COc1ccc2c(c1)c(-c1nc(-c3c[nH]c4ccncc34)cs1)cn2C was run?
A: -63.9% (active)

Q: For COc1ccc(C(=O)c2cc3c(N)c(C(=O)Nc4ccc(C)cc4)sc3nc2C)cc1, which growth is on record?
A: 28.3%

Q: With COc1cc2nc3cc([N+](=O)[O-])ccc3c(NCCNCC(C)O)c2cc1OC (stereo unspecified) as the compound, how does the growth read?
A: -4.13% (active)

Q: Cc1sc2nc(NCCc3c[nH]c4ccc(Cl)cc34)[nH]c(=O)c2c1C was tested. Which growth did it give?
A: 9.09% (active)

Q: How did the growth turn out when CC/C(=C(/c1ccc(Cl)cc1)c1ccc(OCCN(C)C)cc1)c1ccc(Cl)cc1 was run?
A: 55.8%

Q: Which growth does the source give for CNC(=O)c1[nH]cc(-c2ccc(OC)cc2)c1-c1cc(OC)c2c(c1OC)OCO2 here?
A: 103%

Q: Which growth does the source give for C=CCc1c(O)c(C(=O)/C=C/c2ccccc2)c(OC)c2ccoc12 here?
A: 39.9%

Q: COc1ccc(-c2cc(-c3ccc(Cl)cc3)c(C#N)c(=O)n2Cc2ccc(C(=O)Nc3ccccc3N)cc2)cc1 was tested. Which growth did it give?
A: 78.9%

Q: COc1ccc(/C=C/C(=O)c2cccc(OCCCCOc3cccc(C(=O)/C=C/c4ccc(OC)c(OC)c4)c3)c2)cc1OC was tested. Which growth did it give?
A: 89.5%

Q: How did the growth turn out when CCOC(=O)c1ccc(NC(=O)c2nc(-c3cc(OC)c(OC)c(OC)c3)n(-c3ccc(Cl)cc3)n2)cc1 was run?
A: 105%

Q: How did the growth turn out when Cc1ccc(CNc2ccc3nc(CCC4CCCCC4)[nH]c3c2)cc1 was run?
A: 32.3%

Q: Which growth does the source give for CC(=O)c1c(C)nc(SCC(=O)Nc2cccc(O)c2)n1-c1ccc(Cl)cc1 here?
A: 87.3%

Q: With Cc1ccc2c(c1)=C/C(=C\c1cc(-c3ccccc3)oc1O)C(=O)N=2 as the compound, how does the growth read?
A: 107%

Q: With O=C(CSc1nnc(-c2cnccn2)n1-c1ccccc1)c1ccc(Cl)cc1 as the compound, how does the growth read?
A: 106%

Q: For CCC(=C(c1ccc(OCCN2CCCCC2)cc1)c1ccc(OCCN2CCCCC2)cc1)c1ccc(Cl)cc1, which growth is on record?
A: -84.1% (active)

Q: O=C(Nc1ccc(Oc2cccc(Cl)c2)c(Cl)c1)c1cnccn1 was tested. Which growth did it give?
A: 22.7%

Q: How did the growth turn out when CCCNc1nc2ccccc2c2c1S(=O)(=O)c1ccc(Cl)cc1C2=O was run?
A: -4.27% (active)

Q: How did the growth turn out when C=CCOC(=O)Nc1cccn([C@H](Cc2ccccc2)C(=O)NCCC(C)C)c1=O was run?
A: 109%

Q: With N#Cc1c(-c2ccc(Cl)cc2)nc(NN2C(=O)c3ccccc3C2=O)nc1N1CCOCC1 as the compound, how does the growth read?
A: 98.8%

Q: With N#Cc1nc(-c2ccc(F)cc2)oc1S(=O)(=O)N1CCCCC1 as the compound, how does the growth read?
A: -72.2% (active)

Q: For COc1ccc2cc1Oc1ccc(cc1)C[C@H]1c3c(cc4c(c3Oc3cc5c(cc3OC)CCN(C)[C@@H]5C2)OCO4)CCN1C, which growth is on record?
A: 55.3%

Q: With C=C1C(=O)O[C@H]2[C@H]1CC/C(COC(=O)/C=C\C(=O)NCc1ccc(Cn3c(=O)sn(CCI)c3=O)cc1)=C\CC[C@@]1(C)O[C@@H]21 as the compound, how does the growth read?
A: 8.21% (active)

Q: How did the growth turn out when CCOC(=O)c1c(NC(=O)c2ccc(Cl)cc2)sc2c(CN(C)C)c(O)ccc12 was run?
A: 28.1%

Q: For CSc1nc(N)c(NS(=O)(=O)c2ccc(C(C)=O)cc2)c(=O)[nH]1, which growth is on record?
A: 102%

Q: COc1cc2c(c(OC)c1OC)CCC(c1cccc(C(=O)Nc3cccc(Cl)c3)c1)O2 (stereo unspecified) was tested. Which growth did it give?
A: 99.2%

Q: Which growth does the source give for Cc1nc2sc(C(=O)Nc3cccc4ccccc34)c(N)c2cc1C(O)c1ccccc1 (stereo unspecified) here?
A: 20.2%

Q: How did the growth turn out when COc1ccc(C(=O)N2c3ccccc3Sc3ccccc32)c(OC)c1 was run?
A: 24.8%

Q: With Cc1nc2sc(C(=O)Nc3ccc(Br)cc3)c(N)c2cc1C(O)c1ccccc1 (stereo unspecified) as the compound, how does the growth read?
A: 45.8%

Q: With CNc1nnc2n(-c3ccccc3)c(=O)c3cnn(-c4ccccc4)c3n12 as the compound, how does the growth read?
A: 105%

Q: For [O-]/[N+](=C\c1ccc(-n2cc(Cc3ccccc3Cc3cn(-c4ccc(/C=[N+](/[O-])c5ccccc5)cc4)nn3)nn2)cc1)c1ccccc1, which growth is on record?
A: 102%
